36 sequences from the OligoGym collection can be followed below.
Further: reference of the scale not given here.

One assay has as its target HIST1H4B. The experiment in a line: pooled miR-30 sensor sort-seq; sequence = guide strand. As to conditions: shRNA.
AACACCTTGAGAACGCCACGAG: the sensor-assay potency score (higher = more potent) is -0.445. On the same count and under the same terms, the result for TATCCCGCAGCACTTTTCGGTG reads -1.57; that for TAAACCACATCCATGGCAGTGA, 0.196.

In the case of TGACAGTCTTGCGCTTGGCGTG, the sensor-assay potency score (higher = more potent) is -1.49.

With ATCCATGGCAGTGACAGTCTTG, the sensor-assay potency score (higher = more potent) is -0.826.

AATCAAACCGGAAATTCGCTTA yielded a sensor-assay potency score (higher = more potent) of 0.0174. Still for that read-out and setting: the result for TTTGGTGATGCCTTGGATGTTA reads 0.361; that for TTATCCCGCAGCACTTTTCGGT, -0.874; that for TCTCCTCATAAATCAAACCGGA, -1.02. For TCCTTGACGCTTGAGCGCGTAA, the sensor-assay potency score (higher = more potent) is -1.7. The same measure, in the same setting: the value for TTGGATGTTATCCCGCAGCACT was -1.27.

On to TACCCAAACCTTTACCGCCTTT, for which the sensor-assay potency score (higher = more potent) was -0.866.

The target of another assay is HIST1H4G. The description is as above. As to conditions: shRNA.
In the case of TTATCGCTCAGTACCTTGCGAT, the sensor-assay potency score (higher = more potent) was -0.526. Same read-out and setting: the value for ACACCTTGAACACCCGGCGGGT was -1.05. On the same count and under the same terms, the result for TTGAGCACGTAGACCACGGCCA reads -0.24; that for TTTGAGCACGTAGACCACGGCC, -0.756; that for TACCAGATCACATTTTCCAGGA, -0.129. For the sequence ATATTATCGCTCAGTACCTTGC, the sensor-assay potency score (higher = more potent) is -0.774. Same read-out and setting: the result for TATCGCTCAGTACCTTGCGATG reads -1.74; that for AGGAACACCTTGAACACCCGGC, -0.945; that for AACACCTTGAACACCCGGCGGG, -0.571. Same read-out and setting: the value for ATTATCGCTCAGTACCTTGCGA was -0.081; that for AATATTATCGCTCAGTACCTTG was -1.22; that for ACATTTTCCAGGAACACCTTGA was -0.0469.

The next assay deals with HIST2H2AB. The description is as above. As to conditions: shRNA.
On to GTAACTTGTTGAGCTCTTCGTC, for which the sensor-assay potency score (higher = more potent) was -0.977. On the same count and under the same terms, the result for TCTTCGTCATTCCTCACGGCTA reads -1.31.

Turning to TTGAGCTCTTCGTCATTCCTCA, the sensor-assay potency score (higher = more potent) is 0.203. The same measure, in the same setting: the value for TTTTCTTGGGCAACAGGACAGC was -1.07. As for TGGATATTGGGCAAGACGCCGC, the sensor-assay potency score (higher = more potent) was -1.14.

Consider AACTTGTTGAGCTCTTCGTCAT, for which the sensor-assay potency score (higher = more potent) is -0.274.

Consider TTCGTCATTCCTCACGGCTAGT, for which the sensor-assay potency score (higher = more potent) is -0.686.

On to TAACTTGTTGAGCTCTTCGTCA, for which the sensor-assay potency score (higher = more potent) is -0.534. On the same count and under the same terms, the value for ACTTGTTGAGCTCTTCGTCATT was -1.57. In the case of TTGTGACTCTCCGTTTTCTTGG, the sensor-assay potency score (higher = more potent) is -0.765. Same read-out and setting: the value for TTGGGCAACAGGACAGCCTGGA was 0.319; that for TGACTCTCCGTTTTCTTGGGCA was 0.0701.
